pS6 MEF inh: inhibitors of mTORC1 signaling in Tsc2-/- p53-/- MEF cells; Potency, µM (doses to about 38.3 µM), hits mostly inhibitors; hit rate 0.78% among 44,000; AID 493208; Tsc2-/- p53-/- MEF, phospho-rpS6 immunofluorescence/PI, 24 h; also: nearly all actives have a fitted effect of over 50% in size
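Tsc2-/-, p53-/- mouse embryonic fibroblasts (empty-vector line) exposed to compound 24 hrs at 37 C, fixed, immunostained for phospho-rpS6 and counterstained with propidium iodide. Acumen laser scanning gives % positive cells from Alexa 488/PI ratio, thresholded using 7.5 nM rapamycin; PI count gives viability.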
PMP22 txn prim: modulators of PMP22 gene transcription in S16 Schwann cells. S16 Pmp22-F2sN Schwann cells, FLuc/NLuc coincidence luminescence, 24 h. Potency, µM (doses to about 57.5 µM), usual class: inhibitors. hit rate 2% among 43,000; active = clear falling dose curves in both reporters; inconclusive = both reporters move, but less clearly or upward; inactive = either reporter flat; the % is the NLuc reporter signal
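Transcriptional readout in edited S16(c9) cells: two luciferases reported from the Pmp22 locus, measured in turn after 24 h compound incubation.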
S16 viability: toxic to S16 Pmp22-F2sN Schwann cells. hit rate 0.48% among 43,000. S16 Pmp22-F2sN Schwann cells (luciferase reporters placed in the Pmp22 gene) viability, CellTiter-Glo, 24 h. Potency, µM (top dose mostly 57.5 µM), most hits filed as cytotoxic. AID 1508642; also: nearly all actives have a fitted effect of over 65% in size
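CellTiter-Glo counter-screen, qHTS, 1536-well. Cells: S16(c9) Pmp22-F2sN, 500-1,000/well in DMEM + 10% FBS. Cpd 23 nL pin transfer, 24 h, 37C/5% CO2. Read: luminescence, CCD imager.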
NTMT1 inhibitor: blocks human N-terminal methyltransferase 1 activity; hit rate 2.5% among 59,000; AID 1645870; NTMT1 MTase-Glo SAH luminescence, purified enzyme; Potency, µM (series often up to 114 µM), most hits filed as inhibitors; also: nearly all actives have a fitted effect of over 65% in size
Target sequence (Q9BV86 whole entry, looked up): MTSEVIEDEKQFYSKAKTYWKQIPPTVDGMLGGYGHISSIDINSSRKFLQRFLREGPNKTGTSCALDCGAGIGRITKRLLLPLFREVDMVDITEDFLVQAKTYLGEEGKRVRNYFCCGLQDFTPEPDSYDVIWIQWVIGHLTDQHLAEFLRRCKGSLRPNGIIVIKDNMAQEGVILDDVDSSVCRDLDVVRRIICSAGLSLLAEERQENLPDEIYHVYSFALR
SKOV3 invasion: ovarian cancer metastasis inhibition, 3D TME model. SKOV3ip1-GFP adhesion/invasion on 3D omental model, fluorescence. Potency, µM (series often up to 45.8 µM), most hits filed as inhibitors. hit rate 0.1% among 46,000; also: nearly all actives have a fitted effect of over 65% in size
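qHTS, 4-pt dose (0.36-46 umol/L); SKOV3ip1-GFP, 1,200 cells/well, no FBS; primary omental fibroblast/mesothelial co-culture 48 h pre-grown; 2 h RT + 16 h 37 C; PBS wash, 4% PFA; GFP count 488/509 nm.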
GALC G270D act: raises human GALC G270D mutant activity in cells; 145M-Twi-hGALC-G270D cells (Twitcher mouse brain line with human GALC G270D), HMU-beta-Gal fluorescence, 48 h; Potency, µM (top dose mostly 57.5 µM), most hits filed as activators; hit rate 0.1% among 45,000; also: nearly all actives have a fitted effect of over 65% in size
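Live 145M-Twi cells (Twitcher mouse brain-derived, GALC-null) stably expressing human GALC-G270D, with a wild-type GALC line, were compound-treated. Residual GALC activity was then read as fluorescence from 0.1 mM final HMU-β-gal at pH 5.2; higher signal means activation.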
NLuc saturating: inhibits NanoLuc at saturating substrate, PMP22 counter-screen; Secreted NLuc enzyme (filtered S16 cell medium), Nano-Glo luminescence; shares compounds with PMP22 txn prim; Potency, µM (series often up to 57.5 µM), actives largely listed as inhibitors; hit rate 4% among 690; AID 1508638
NLuc Km counter: inhibits NanoLuc under Km conditions, PMP22 counter-screen | Potency, µM (doses to about 57.5 µM), most hits filed as inhibitors | secreted NLuc enzyme, coelenterazine luminescence, Km conditions | hit rate 5% among 690 | shares compounds with PMP22 txn prim
FLuc counter: counter-screen for PMP22 expression modulators: firefly luciferase inhibition; shares compounds with PMP22 txn prim; Potency, µM (doses to about 57.5 µM), usual class: inhibitors; purified P. pyralis FLuc, luminescence, 10 min; 690 tested, under 10 active
S16 F2sN tox cnf: S16 Schwann cell cytotoxicity, confirmatory. shares compounds with PMP22 txn prim. S16 Schwann cells viability, CellTiter-Glo ATP luminescence, 24 h. Potency, µM (titrated, usually from 57.5 µM), actives largely listed as cytotoxic. hit rate 7% among 690. AID 1508641
PMP22 txn conf: PMP22 transcription modulation, confirmatory; shares compounds with PMP22 txn prim; S16 Schwann cells Pmp22-F2sN, dual luciferase, 24 h; Potency, µM (top dose mostly 57.5 µM), usual class: inhibitors; hit rate 22% among 690; active = clear falling dose curves in both reporters; inconclusive = both reporters move, but less clearly or upward; inactive = either reporter flat; the % is the FLuc reporter signal
PMP22 HiBiT cnf: confirmation of modulators of rat PMP22 protein expression; 95 tested, under 10 active; AID 1508647; Potency, µM (doses to about 27.9 µM), usual class: inhibitors; shares compounds with PMP22 txn prim; S16 Schwann cells Pmp22-HiBiT, luminescence, 48 h
Target sequence (P25094 whole entry, looked up): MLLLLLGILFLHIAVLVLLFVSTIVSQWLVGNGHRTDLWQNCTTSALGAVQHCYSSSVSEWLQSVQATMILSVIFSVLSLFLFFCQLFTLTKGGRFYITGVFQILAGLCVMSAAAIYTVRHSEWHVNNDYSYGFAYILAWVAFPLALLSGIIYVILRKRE
A number is an active result; n = inactive; u = inconclusive; x = no result shown. Most compounds without a hit are left out; they make up all but 3.6% or so of the library. Unless noted, calls follow the shape of the dose curve; as a rule, active = well fitted curve in the direction sought with a large enough effect; inconclusive = small, poorly fitted or top-dose-only effect, or another doubt; inactive = no such curve, though single readings can be large; an effect the other way counts as inactive or inconclusive.

SMILES	pS6 MEF inh	PMP22 txn prim	S16 viability	NTMT1 inhibitor	SKOV3 invasion	GALC G270D act	NLuc saturating	NLuc Km counter	FLuc counter	S16 F2sN tox cnf	PMP22 txn conf	others
CCCN1CCN(CCCNC(=O)c2cc3c(Cl)nc4ccccc4c3s2)CC1	n	13µM	n	u	n	n	n	n	n	u	n
CCN1/C(=C/C(C)=O)Sc2ccc(OC(C)=O)cc21	x	x	x	n	x	x	x	x	x	x	x
Cc1cccc(NC(=O)c2cc3c(=O)n4cccc(C)c4nc3s2)c1C	u	u	n	n	n	n	x	x	x	x	x
COc1ccc(-c2onc(C)c2C)cc1S(=O)(=O)NCc1ccc(C)o1	n	8.9µM	n	n	n	n	n	n	n	n	u
CC(NC(CCc1ccccc1)C(=O)O)C(=O)N1C(=O)N(C)CC1C(=O)O (stereo not given)	x	x	x	u	x	n	x	x	x	x	x
COc1cc(-c2ccno2)ccc1S(=O)(=O)N1CCN(c2ccccc2)CC1	n	n	n	n	n	n	x	x	x	x	x
CCCSc1ncc(Cl)c(C(=O)Nc2ccc(S(=O)(=O)N3CCCCC3C)cc2)n1 (stereo not given)	n	10.8µM	u	n	n	n	n	n	n	n	u
CCc1ccccc1Nc1nn2c(=O)c3ccc(C(=O)Nc4cc(C)cc(C)c4)cc3nc2s1	n	7.3µM	n	u	n	n	n	u	n	22µM	12µM	PMP22 HiBiT cnf=n
CCc1ccc(NCc2cc3cc(OC)c(OC)cc3n(CC(=O)Nc3ccc(F)cc3)c2=O)cc1	n	u	n	n	n	u	x	x	x	x	x
COc1ccc(NC(=O)c2cc3c(s2)-c2c(C)cccc2OC3)cc1Cl	n	15.8µM	28.2µM	n	n	n	n	n	n	u	u
CCn1c(=O)c2cc(C(=O)NCCCN3CCN(C)CC3)sc2c2ccccc21	n	11µM	n	u	n	n	n	n	n	n	n
Cc1ccc(NS(=O)(=O)c2cc3c(cc2Cl)NC(=O)CO3)cc1Cl	x	x	x	n	x	x	x	x	x	x	x
Nc1ccc(-c2cccc3c(=O)cc(N4CCOCC4)oc23)cc1	x	x	x	n	x	x	x	x	x	x	x
Cc1ccc(CNC(=O)CSc2c3c(nc4ccc(Cl)cc24)CCCC3)cc1	n	10µM	n	n	n	n	n	u	n	n	n
CCC(C)NC(=O)CSc1c2c(nc3cc(Cl)ccc13)CCCC2 (stereo not given)	n	12.1µM	n	n	n	n	u	u	n	n	u
